The source made the active and inactive calls. Rule for the calls: active = hit-call score of the fitted dose curve at least 0.9, where 1 is the maximum; inactive = score below 0.9.
Key:
[1] = read-out: Vascular endothelial growth factor receptor 2 (Homo sapiens) (UniProt P35968); assay: BSK_4H_VEGFRII: BioMAP Diversity Plus: 4H Assay for Vascular endothelial growth factor receptor 2 (VEGFR2) Biomarker Activity (AID 2283031); settings: primary human endothelial cells (HUVEC); actives raise or lower the signal;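 for AC50: cell-surface VEGFR2 protein level quantified by ELISA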
Procedure, shortened: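 Primary human umbilical vein endothelial cells (4H system), 24 h exposure; cell-surface VEGFR2 measured by ELISA. Bidirectional fitting versus DMSO; cytotoxicity checked in parallel by SRB total-protein staining.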

[2] = read-out: Human Leukocyte Antigen - DR isotype (HLADR), HLA-DRA (gene 3122); assay: BSK_BE3C_HLADR: BioMAP Diversity Plus: BE3C Assay for Human Leukocyte Antigen - DR isotype (HLADR) Biomarker Activity (AID 2283032); settings: primary human bronchial epithelial cells; actives raise or lower the signal
Procedure, shortened: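 Primary human bronchial epithelial cells (BE3C); 24 h chemical exposure; HLA-DR by ELISA; bidirectional curve fit vs DMSO baseline.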

[3] = read-out: Vascular cell adhesion molecule 1 (VCAM1), VCAM1 (gene 7412); assay: BSK_4H_VCAM1: BioMAP Diversity Plus: 4H Assay for Vascular cell adhesion molecule 1 (VCAM1) Biomarker Activity (AID 2283033); settings: primary human endothelial cells (HUVEC); actives raise or lower the signal
Procedure, shortened: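 HUVEC, 24 h post-dose; VCAM-1 by ELISA. Bidirectional curve fit vs DMSO baseline. Parallel SRB total-protein stain (0.1% SRB after 10% TCA fixation, 560 nm) for cytotoxicity.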

[4] = read-out: Interferon-gamma inducible Protein 10 (IP10), CXCL10 (gene 3627); assay: BSK_BE3C_IP10: BioMAP Diversity Plus: BE3C Assay for Interferon-gamma inducible Protein 10 (IP10) Biomarker Activity (AID 2283034); settings: primary human bronchial epithelial cells; actives raise or lower the signal
Procedure, shortened: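 ELISA readout of IP-10 in BE3C system: primary human bronchial epithelial cells, 24 h post-dosing; bidirectional curve fit vs DMSO baseline.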

[5] = read-out: Monokine induced gamma interferon (MIG), CXCL9 (gene 4283); assay: BSK_BE3C_MIG: BioMAP Diversity Plus: BE3C Assay for Monokine induced gamma interferon (MIG) Biomarker Activity (AID 2283035); settings: primary human bronchial epithelial cells; actives raise or lower the signal
Procedure, shortened: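 ELISA quantified MIG after 24 h exposure of primary bronchial epithelial cultures, analysed in both directions relative to DMSO. Cytotoxicity tracked in parallel cultures by sulforhodamine B staining.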

[6] = read-out: Transforming growth factor beta 1 (TGFb1), TGFB1 (gene 7040); assay: BSK_BE3C_TGFb1: BioMAP Diversity Plus: BE3C Assay for Transforming growth factor beta 1 (TGFb1) Biomarker Activity (AID 2283036); settings: primary human bronchial epithelial cells; actives raise or lower the signal
Procedure, shortened: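 Read-out: ELISA for TGF-b1 in primary human bronchial epithelial cultures, 24 h post-dose. Bidirectional curve fitting vs DMSO control; gain or loss of signal both scored.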

[7] = read-out: Plasminogen activator inhibitor-1 (PAI1), SERPINE1 (gene 5054); assay: BSK_BE3C_PAI1: BioMAP Diversity Plus: BE3C Assay for Plasminogen activator inhibitor-1 (PAI1) Biomarker Activity (AID 2283037); settings: primary human bronchial epithelial cells; actives raise or lower the signal
Procedure, shortened: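 ELISA read-out of PAI-1 from human bronchial epithelial primary cells, 24 h post-dosing; bidirectional curve fit vs DMSO baseline, gain or loss of signal scored.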

[8] = read-out: urokinase plasminogen activator (uPA), PLAU (gene 5328); assay: BSK_BE3C_uPA: BioMAP Diversity Plus: BE3C Assay for urokinase plasminogen activator (uPA) Biomarker Activity (AID 2283038); settings: primary human bronchial epithelial cells; actives raise or lower the signal
Procedure, shortened: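 Primary human bronchial epithelial cells, uPA measured by ELISA 24 h after dosing. Bidirectional change relative to DMSO; cytotoxicity checked in parallel cultures by sulforhodamine B total-protein staining.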

[9] = read-out: Urokinase-type plasminogen activator receptor (uPAR), PLAUR (gene 5329); assay: BSK_BE3C_uPAR: BioMAP Diversity Plus: BE3C Assay for Urokinase-type plasminogen activator receptor (uPAR) Biomarker Activity (AID 2283039); settings: primary human bronchial epithelial cells; actives raise or lower the signal
Procedure, shortened: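 ELISA readout of uPAR on human lung primary bronchial epithelial cells, 24 h post-dosing. Bidirectional curve fit relative to DMSO vehicle baseline; gain or loss of signal both scored.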

[10] = read-out: Interleukin-6 (IL6), IL6 (gene 3569); assay: BSK_CASM3C_IL6: BioMAP Diversity Plus: CASM3C Assay for Interleukin-6 (IL6) Biomarker Activity for (AID 2283040); settings: primary human coronary artery smooth muscle cells; actives raise or lower the signal
[11] = read-out: Tissue plasminogen activator (tPA), PLAT (gene 5327); assay: BSK_BE3C_tPA: BioMAP Diversity Plus: BE3C Assay for Tissue plasminogen activator (tPA) Biomarker Activity (AID 2283041); settings: primary human bronchial epithelial cells; actives raise or lower the signal
Procedure, shortened: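 ELISA read-out of tPA on human primary bronchial epithelial cells, 24 h post-dosing; bidirectional fit vs DMSO negative control/baseline.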

[12] = read-out: Interleukin-8 (IL8), CXCL8 (gene 3576); assay: BSK_CASM3C_IL8: BioMAP Diversity Plus: CASM3C Assay for Interleukin-8 (IL8) Biomarker Activity (AID 2283042); settings: primary human coronary artery smooth muscle cells; actives raise or lower the signal;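 note: IL-8 protein level quantified by ELISA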
[13] = read-out: Human Leukocyte Antigen - DR isotype (HLADR), HLA-DRA (gene 3122); assay: BSK_CASM3C_HLADR: BioMAP Diversity Plus: CASM3C Assay for Human Leukocyte Antigen - DR isotype (HLADR) Biomarker Activity (AID 2283043); settings: primary human coronary artery smooth muscle cells; actives raise or lower the signal;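 note: cell-surface HLA-DR protein level quantified by ELISA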
[14] = read-out: Macrophage colony-stimulating factor (MCSF), CSF1 (gene 1435); assay: BSK_CASM3C_MCSF: BioMAP Diversity Plus: CASM3C Assay for Macrophage colony-stimulating factor (MCSF) Biomarker Activity (AID 2283044); settings: primary human coronary artery smooth muscle cells; actives raise or lower the signal;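 note: M-CSF protein amount quantified by ELISA after 24 h exposure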
[15] = read-out: Low-density lipoprotein receptor (LDLR), LDLR (gene 3949); assay: BSK_CASM3C_LDLR: BioMAP Diversity Plus: CASM3C Assay for Low-density lipoprotein receptor (LDLR) Biomarker Activity (AID 2283045); settings: primary human coronary artery smooth muscle cells; actives raise or lower the signal;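 note: LDLR protein level on the cell surface quantified by ELISA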
[16] = read-out: Monocyte Chemoattractant Protein-1 (MCP1), CCL2 (gene 6347); assay: BSK_CASM3C_MCP1: BioMAP Diversity Plus: CASM3C Assay for Monocyte Chemoattractant Protein-1 (MCP1) Biomarker Activity (AID 2283046); settings: primary human coronary artery smooth muscle cells; actives raise or lower the signal;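 note: MCP-1 level quantified by ELISA 24 h after dosing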
[17] = BSK_CASM3C_Proliferation: Cell Proliferation Assessment in the BioMAP Diversity Plus: CASM3C Assay (AID 2283047); settings: primary human coronary artery smooth muscle cells;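 note: sulforhodamine B total protein stain as relative cell number at 560 nm; sub-confluent cells exposed 48 h before staining; fitted both ways against DMSO so gain or loss of cell number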
[18] = read-out: Monokine induced gamma interferon (MIG), CXCL9 (gene 4283); assay: BSK_CASM3C_MIG: BioMAP Diversity Plus: CASM3C Assay for Monokine induced gamma interferon (MIG) Biomarker Activity (AID 2283048); settings: primary human coronary artery smooth muscle cells; actives raise or lower the signal;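 note: MIG protein level measured by ELISA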
[19] = read-out: serum amyloid A (SAA), SAA1 (gene 6288); assay: BSK_CASM3C_SAA: BioMAP Diversity Plus: CASM3C Assay for serum amyloid A (SAA) Biomarker Activity (AID 2283049); settings: primary human coronary artery smooth muscle cells; actives raise or lower the signal;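 note: SAA protein level quantified by ELISA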
[20] = BSK_CASM3C_SRB: Viability Assessment in the BioMAP Diversity Plus: CASM3C Assay (AID 2283050); settings: primary human coronary artery smooth muscle cells;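 note: total protein by SRB staining as cytotoxicity measure in parallel cultures; cells exposed to compound for 24 h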

Measured: AC50

O=C1c2ccccc2C(=O)N1CCc1noc(-c2ccc(CN3CCCCCC3)s2)n1
active: [15] 27.1 µM
inactive: all other assays above

Cc1ncc(CO)c(CO)c1O
inactive: all assays above

CCN(CC)C(=O)c1cc(S(=O)(=O)Cc2ccccc2)c(N2CCC(c3ccccc3)CC2)cc1N(CC)CCN(C)C
inactive: [1] | [14] | [16] | [18] | [19]
active: [2] 8.48 µM | [3] 18.3 µM | [4] 10.9 µM | [5] 12.6 µM | [6] 9.99 µM | [7] 7.91 µM | [8] 10.3 µM | [9] 10.4 µM | [10] 0.7 µM | [11] 6.65 µM | [12] 24.8 µM | [13] 5.38 µM | [15] 0.138 µM | [17] 7.05 µM | [20] 27.1 µM

CN(C[C@@H](CC[N+]12CCC(C3CCCCC3)(CC1)CC2)c1ccc(Cl)c(Cl)c1)C(=O)c1cc(C(F)(F)F)cc(C(F)(F)F)c1
active: [2] 12.6 µM | [3] 32 µM | [4] 13.1 µM | [5] 29.6 µM | [6] 17.5 µM | [7] 12.5 µM | [8] 16.6 µM | [9] 13.6 µM | [10] 15.9 µM | [11] 11.9 µM | [12] 24.7 µM | [13] 12.7 µM | [14] 14.9 µM | [15] 14.3 µM | [16] 15.6 µM | [17] 9.26 µM | [18] 31.1 µM | [19] 18 µM | [20] 14.7 µM
inactive: [1]

O=C1CCC(C2CCCCC2)CC1
active: [4] 29.6 µM
not listed: [2]
inactive: all other assays above

COCC(C)OCC(C)OCC(C)O (stereo unspecified)
not listed: [2]
inactive: all other assays above

CC1=CC(=O)/C(=C(/C)O)C(=O)O1
not listed: [2]
inactive: all other assays above

Cc1c2ccccc2c(C)c2c1ccc1ccccc12
active: [3] 20 µM | [6] 6.06 µM | [7] 29 µM | [10] 20 µM | [13] 20 µM | [17] 12.6 µM | [20] 20 µM
not listed: [2]
inactive: all other assays above

Clc1cc(Cl)c2c(c1)N=C1CCCCCN1C2
not listed: [2]
inactive: all other assays above

O=C(Nc1ccc(Cl)cc1)Nc1ccc(Cl)c(Cl)c1
active: [1] 2.19 µM | [3] 3.48 µM | [4] 2.52 µM | [7] 1.11 µM | [9] 1.1 µM | [10] 12.7 µM | [11] 1.73 µM | [13] 2.81 µM | [14] 12.3 µM | [15] 7.14 µM | [17] 5 µM | [19] 12.6 µM | [20] 10.6 µM
inactive: [5] | [6] | [8] | [12] | [16] | [18]

OCCO
not listed: [1] | [2]
inactive: all other assays above

Cc1cccc2ccccc12
not listed: [2]
inactive: all other assays above

From PubChem BioAssay (EPA / NIEHS)
